Source: PubChem BioAssay (NCI)
This is part of a sample that, as a whole, favours compounds with a hit. Of some 83,000 tested, about 20% had one in any assay.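 Cells were grown in 96-well plates and exposed to the test compound at a single concentration for 48 hours; results are reported as percent growth, with values below 10 considered active.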 Values without a mark were called inactive. Calls of active or inactive are those of the source.

Assays:
Experiment in all cases: NCI-60 one-dose screen, 48 h (100 = growth as untreated, 0 = no growth, -100 = all killed)
Conditions in all cases: 10 µM unless noted
NCI-H23 lung = test system: NCI-H23 lung
NCI-H226 lung = test system: NCI-H226 lung
NCI-H322M lung = test system: NCI-H322M lung
HOP-62 NSCLC = test system: HOP-62 NSCLC
NCI-H460 lung = test system: NCI-H460 lung
HOP-92 NSCLC = test system: HOP-92 NSCLC
NCI-H522 lung = test system: NCI-H522 lung
A549/ATCC NSCLC = test system: A549/ATCC NSCLC
786-0 renal = test system: 786-0 renal
COLO 205 colon = test system: COLO 205 colon

Row | Structure (SMILES) | growth (NCI-H23 lung) | growth (NCI-H226 lung) | growth (NCI-H322M lung) [%] | growth (HOP-62 NSCLC) [%] | growth (NCI-H460 lung) | growth (HOP-92 NSCLC) | growth (NCI-H522 lung) | growth (A549/ATCC NSCLC) | growth (786-0 renal) | growth (COLO 205 colon)
1 | COc1cc2cc(Oc3ccc(NC(=O)Nc4ccc(F)c(C(F)(F)F)c4)cc3)c(C)nc2cc1OCCN(C)C | 102% | 104% | 102 | 104 | 101% | 69.8% | 96.1% | 93.2% | 88.8% | 117%
2 | Cc1csc(/N=C(N)/N=C(\N)c2cccnc2)n1 | 78% | 85.4% | 87.2 | 74.1 | 62.3% | 51.7% | 54.4% | 82% | 90.6% | 81.8%
3 | CC1=Cc2ccccc2OC12C=Cc1ccccc1O2 (stereo unspecified) | 86.5% | 91.7% | 89.7 | 89.5 | 104% | 98.6% | – | 104% | 105% | 110%
4 | CCCCOc1ccc(S(=O)(=O)N2CCN(c3nc(C)cc(N4CCOCC4)n3)CC2)cc1 | 41.7% | 67.2% | 62.2 | 59 | 1.22% (active) | 18.2% | 88.8% | 27.3% | 33.4% | 5.81% (active)
5 | C=C(C=O)[C@@H]1CC[C@]2(C(=O)O)CC[C@]3(C)C(CC[C@@H]4[C@@](C)(CCC#N)[C@H](C(=C)C=O)CC[C@]43C)[C@@H]12 (stereo partly specified) | 17.6% | -16.4% (active) | 98.6 | 115 | 96.7% | 13.6% | – | 82.7% | 59.7% | 108%
6 | Nc1cc(C(=O)N/N=C\c2ccc(OC(F)F)c(OC3CCCC3)c2)nn1CC(O)c1ccccc1 (stereo unspecified) | 95.7% | 92.7% | 103 | 101 | 105% | 84.1% | – | 95.3% | 107% | 112%
7 | CC(=O)OC[C@]12CC[C@@H](C(=O)/C=C/c3cccnc3)[C@@H]1[C@H]1CC[C@@H]3[C@@]4(C)CC[C@H](OC(C)=O)C(C)(C)[C@@H]4CC[C@@]3(C)[C@]1(C)CC2 | 1.02% (active) | -70.5% (active) | 53.5 | 28.1 | 7.8% (active) | -29.1% (active) | -20.3% (active) | 23.1% | 27.2% | -18.6% (active)
8 | CCOC(=O)C(=O)Nc1ccc2c(ccn2C(=O)c2cccc(F)c2)c1 | 95.8% | 97.2% | 93.8 | 95.9 | 100% | 78.9% | 96.1% | 102% | 97.6% | 108%
9 | CN1CCN(c2ccc(Nc3nc(NCCCNS(=O)(=O)c4cccc5ccccc45)c4sccc4n3)cc2)CC1 | 30.4% | 86% | 11.4 | 25.6 | -14% (active) | -43.6% (active) | – | -9.22% (active) | -82.1% (active) | -74.1% (active)
10 | O=C(CSc1nnc(-c2ccc(Cl)cc2)n1-c1ccccc1)Nc1cccc(F)c1 | 23.6% | 20.9% | 36.7 | 50.3 | 17.4% | 57.8% | 52.2% | 2.72% (active) | 0.989% (active) | 80.1%
11 | COc1ccc(OC)c(NC(=O)CCCCCCNC(=O)C(O)(O)C(F)(F)F)c1 | 48.6% | 78.7% | 61 | 36.8 | 39% | 28.8% | – | 47.7% | 50% | 10.5%
12 | C#C[C@]1(O)CC[C@H]2[C@@H]3CC=C4c5sc(Nc6cc(Cl)ccc6OC)nc5CC[C@]4(C)[C@H]3CC[C@@]21C | 33.4% | 52.4% | 53.2 | 32.5 | 17% | -0.0409% (active) | – | 28.7% | -32.3% (active) | 21.8%
13 | Cn1cc(-c2nn3cc(-c4ccncc4)nc3s2)c2cc(Br)ccc21 | 63.1% | 83.5% | 81.3 | – | 54.9% | -0.882% (active) | 79.4% | 66.4% | 84.6% | 46.5%
14 | C#C[C@]1(O)CC[C@H]2[C@@H]3CC=C4c5sc(Nc6ccc(C)cn6)nc5CC[C@]4(C)[C@H]3CC[C@@]21C | 1.46% (active) | 11.5% | 25.1 | – | 5.32% (active) | -1.7% (active) | – | 16.6% | -53.2% (active) | -24.4% (active)
